Screening data from PubChem.
Sampled rows, rich in hits. Any-hit rate of the full collection: about 4.2%.
Sfp inh = inhibitors of Bacillus subtilis Sfp phosphopantetheinyl transferase; actives 3.5% (n = 310,000); Q9F4F7; Biochemical Sfp PPTase activity, qHTS; AID 1490; Potency, µM, most hits filed as inhibitors;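 also: the enzyme is Sfp with the accession as filed and its product quenches rhodamine fluorescence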
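Fluorescence-quenching assay with 15 nM Sfp, 5 uM rhodamine-CoA and 12.5 uM BHQ-2-labelled ybbR peptide in pH 7.6 Hepes/MgCl2 buffer. Enzyme was pre-incubated with compound for 15 min at room temperature. Rate was taken from the 30-min fluorescence change (525/598 nm).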
uPA surface inh = cell surface uPA generation inhibition; cell surface uPA generation assay, qHTS; Potency, µM (titrated, usually from 38.3 µM), hits mostly inhibitors; actives 0.31% (n = 330,000); active = well fitted inhibition curve with a large enough effect; inconclusive = small, poorly fitted or top-dose-only effect; inactive = no such curve, though single readings can be large or run the other way; tested in mouse RAW 264.7 cells; also: nearly all actives have a fitted effect of over 55% in size
TCR act = activators of T cell receptors; primary human leukocytes, anti-CD3, IL-2 HTRF, 48 h; Potency, µM (top dose mostly 9.22 µM), most hits filed as activators; 330,000 tested, under 10 active
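Activity was scored as IL-2 release from primary human leukocytes given only a TCR signal (a-CD3 beads) plus compound for 48 hr. Detection used a two-antibody HTRF format read at 665nm.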
ClpP mod = qHTS Assay for Activators of ClpP | ATP-dependent Clp protease proteolytic subunit (Bacillus subtilis (strain 168)), P80244 | purified B. subtilis ClpP, FRET peptide cleavage, 20 min | Potency, µM (highest dose often 57.5 µM) | actives 1.9% (n = 340,000) | AID 651965, 2013; active = well fitted falling curve with a large enough effect; inconclusive = small, poorly fitted or top-dose-only effect; inactive = no such curve, though single readings can be large or run the other way; also: the source files actives as falling curves though it sought activators and does not explain the sign; nearly all actives have a fitted effect of over 65% in size
Target sequence (P80244 whole entry, looked up): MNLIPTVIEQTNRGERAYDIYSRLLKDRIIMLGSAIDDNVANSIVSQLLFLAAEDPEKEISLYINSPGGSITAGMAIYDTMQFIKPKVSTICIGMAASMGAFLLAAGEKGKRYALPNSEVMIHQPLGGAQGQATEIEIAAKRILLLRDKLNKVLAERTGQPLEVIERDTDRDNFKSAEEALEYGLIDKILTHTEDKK
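FRET quenching reversal measured ClpP activation: 10 microg/mL B. subtilis ClpP at pH 8 with the FRET-FV decapeptide, read at 430 nm after 320 nm excitation. The 20-min minus 0-min signal was scaled between DMSO/no-enzyme wells and ADEP (5.8 microM final).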
Of the large screens only hits and unclear results are named; the others gave an inactive call. Unless noted, calls follow the shape of the dose curve; as a rule, active = well fitted curve in the direction sought with a large enough effect; inconclusive = small, poorly fitted or top-dose-only effect, or another doubt; inactive = no such curve, though single readings can be large; an effect the other way counts as inactive or inconclusive.

Cc1ccc(C(=O)OCC(=O)Nc2c(C)nn(-c3ccccc3)c2C)c(O)c1	none (no result: Sfp inh, uPA surface inh, TCR act)
O=c1c(S(=O)(=O)c2ccccc2)cn(Cc2ccccc2)c2cc(N3CCOCC3)c(F)cc12	ClpP mod 28µM (no result: Sfp inh, uPA surface inh, TCR act)
Cc1ncc(CN2CCCC(C(=O)Nc3ccc(-c4ccco4)cc3)C2)cn1 (stereo not given)	Sfp inh 32µM
CSCCC(NC(=O)c1occc1C)C(=O)O (stereo not given)	ClpP mod 25µM
CCSc1nc2n(n1)C(c1ccc(C(=O)O)cc1)C(C(=O)Nc1ccccc1C)=C(C)N2 (stereo not given)	none (no result: Sfp inh, uPA surface inh, TCR act)
Cc1cc(Cl)ccc1Oc1ncnc2oc(-c3ccccc3)cc12	ClpP mod 25µM
COc1ccc2cc(CN(Cc3cccnc3)Cc3nnnn3Cc3ccccc3)c(=O)[nH]c2c1	none (no result: TCR act)
COCCn1c(C)cc(C(=O)CSc2nc(C)c(C)c(C)n2)c1C	Sfp inh 39.8µM (no result: ClpP mod)
CC(C)c1ccc(/C=C/C(=O)NCc2ccc(S(N)(=O)=O)cc2)cc1	none (no result: ClpP mod)
N[C@H](C(=O)O)c1ccc(O)c(C(=O)O)c1	Sfp inh 20µM (no result: uPA surface inh, TCR act, ClpP mod)
CNc1ccc(/C=C/c2ccccc2)cc1	none (no result: Sfp inh, uPA surface inh, TCR act)
CCN(Cc1ccccc1)C(=O)C1CCN(Cc2ccc(SC)cc2)CC1	none
CN1CCC2(CC1)N=C(c1ccc(F)cc1)C(=S)N2C(=O)c1ccc(C(C)(C)C)cc1	Sfp inh 50µM, ClpP mod inconclusive
CN1CCN(CCCNC(=O)c2cn(C3CCCCC3)c(=O)c3c2c2ccccc2n3C)CC1	ClpP mod inconclusive
Cc1c(Cl)cccc1NC(=O)c1ncn(-c2ccccc2)n1	none (no result: Sfp inh, uPA surface inh, TCR act)
Cc1ccc(Nc2nc(-c3ccc(F)cc3)cs2)nc1	none (no result: TCR act)
O=C1Cc2ccccc2C(c2ccc(Br)cc2)N1 (stereo not given)	none
COc1ccc(CCNC(=O)CSC(=O)c2ccccc2)cc1OC	Sfp inh 45µM
COc1cccc(NC(=S)Nc2ccc(O)cc2)c1	Sfp inh 20µM, uPA surface inh inconclusive
CCOC(=O)c1ccccc1NC(=O)N[C@@H](C)C(=O)OC	ClpP mod 20µM (no result: TCR act)
Cc1ccc([N+](=O)[O-])cc1S(=O)(=O)Nc1ccc(O)c(Sc2ncn[nH]2)c1	Sfp inh 45µM
CC(C)Nc1nnc(SCc2cc(=O)n3ccsc3n2)s1	Sfp inh 56µM (no result: ClpP mod)
CCOc1ccc2[nH]c3c(NCCN(C)C)ncnc3c2c1	none (no result: uPA surface inh, TCR act, ClpP mod)
CC1(C)CC(=O)C(c2c[nH]c3ccccc23)C(=O)C1	Sfp inh 79µM (no result: ClpP mod)
CCOC(=O)c1c(NC(=O)Cn2cnc([N+](=O)[O-])n2)sc(C)c1C	none (no result: ClpP mod)
CC(=O)C1=C(C)NC(SCC(=O)c2ccccc2)=C(C#N)C1CC(C)C (stereo not given)	Sfp inh 20µM
COc1cc(/C=C(\NC(C)=O)C(=O)N2CCCCC2)ccc1OC(C)=O	none
CCC(C(=O)OCC(=O)Nc1cc(Cl)ccc1Cl)c1ccccc1 (stereo not given)	ClpP mod 25µM
Clc1ccc(Cn2ncc3c(N4CCN(c5ccccc5)CC4)ncnc32)cc1	none (no result: Sfp inh, uPA surface inh, TCR act)
O=C(CNCCC1=CCCCC1)Nc1ccc(N2CCCCCC2)cc1	Sfp inh 16µM
O=C(NN1C(=O)CSC1=S)c1cccnc1	Sfp inh 56µM
COc1ccc(CCNC(=O)c2nc(-c3ccc(Cl)cc3)n3c2CCCCC3)c(OC)c1	none (no result: Sfp inh, uPA surface inh, TCR act)
COc1cc2[nH]c(=O)n(CCCCCC(=O)NCCCN3CCC(C)CC3)c(=O)c2cc1OC	ClpP mod 16µM (no result: uPA surface inh)
COc1ccc(N2C(=O)/C(=C/N(C)C)NC2=S)cc1	Sfp inh 56µM (no result: ClpP mod)
COc1ccc(OCC(=O)N/N=C(\C)CC(=O)Nc2cccc([N+](=O)[O-])c2)cc1	none
Cc1cc(-c2nc3ccccc3o2)c2ccccc2n1	none
CC(C)(c1ccccc1)c1ccc(OCCCN2CCNCC2)cc1	Sfp inh 39.8µM (no result: ClpP mod)
OC[C@H](S)CS	Sfp inh 2.2µM (no result: uPA surface inh, TCR act)
COc1cccc(N2CCN(C(=O)C3CCC(CNS(=O)(=O)c4ccc(Br)s4)CC3)CC2)c1 (stereo not given)	none (no result: Sfp inh, uPA surface inh, TCR act)
c1cc(-c2nsc(-c3ccncc3)n2)ccn1	Sfp inh 45µM (no result: ClpP mod)
C#CCOCCOCCOCCNc1nc(N2CCN(C(=O)[C@H](Cc3cc4ccccc4[nH]3)n3cc([C@@H](N)C(C)CC)nn3)CC2)nc(N2CCN(C(=O)[C@H](Cc3cc4ccccc4[nH]3)n3cc([C@@H](N)Cc4ccc(O)cc4)nn3)CC2)n1 (stereo not given in full)	Sfp inh 50µM (no result: uPA surface inh, TCR act, ClpP mod)
COc1ccc(C2c3sc(=O)[nH]c3SCC2C(N)=O)cc1 (stereo not given)	none
COc1ccc(OC)c(C2CC(=O)c3c([nH]c(C(=O)OC4CCC(C)CC4)c3C)C2)c1 (stereo not given)	none (no result: Sfp inh, uPA surface inh, TCR act)
CNC(=O)c1cc2cc(OC)ccc2oc1=O	ClpP mod 28µM (no result: uPA surface inh)
CCOc1ccc(-c2nc(CSCC(=O)NCCCN3CCCC3=O)c(C)o2)cc1	none
O=C(c1ccc2c(c1)N(Cc1ccc(Cl)cc1)C(=O)c1ccccc1S2=O)N1CCC(Cc2ccccc2)CC1 (stereo not given)	none (no result: Sfp inh, uPA surface inh, TCR act)
O=C(Nc1cccc(Cl)c1)Nc1nccs1	Sfp inh 50µM
O/N=C/c1ccc2cccc(OCc3ccccc3)c2n1	none
N#CC1=C(N)C(C#N)(C#N)C(c2cccnc2)C2CC(c3ccccc3)CC=C12 (stereo not given)	none
CCC1CCCCN1C(=O)Cn1c(=O)n(-c2ccc(Cl)c(Cl)c2)c(=O)c2c(C)c(C(=O)N(C)C)sc21 (stereo not given)	none (no result: Sfp inh, uPA surface inh, TCR act)
CNC(=O)c1cccc(-n2c(C)nc3cccnc32)c1C	none (no result: Sfp inh, uPA surface inh, TCR act)
C=CCNc1ncnc2c1[nH]c1ccc(C)cc12	uPA surface inh inconclusive, ClpP mod 16µM
O=C(c1ccc2c3n(nc2c1)-c1ccccc1CO3)N1CCCCC1	uPA surface inh 4.5µM
COc1cc(OC)c(NC(=O)CN2C(=O)CCn3nc(-c4cccn4C)cc32)cc1Cl	none (no result: Sfp inh, uPA surface inh, TCR act)
Cc1ccc(-c2noc(-c3nnn(CC(=O)Nc4ccc(C)c(Cl)c4)c3N)n2)cc1	none (no result: Sfp inh, uPA surface inh, TCR act)
CC(OC(=O)CCN=C1NS(=O)(=O)c2ccccc21)C(=O)Nc1ccc(F)c(F)c1F (stereo not given)	ClpP mod 32µM (no result: Sfp inh)
Cc1ccccc1NC(=O)N1CCN(C(=O)c2ccco2)CC1	none
CC(C)(SC(=S)N1CCOCC1)C(=O)O	none
Cc1ccc2oc(-c3ccccc3)nc2c1	ClpP mod 14µM
O=C(NCCS(=O)(=O)N1CCN(c2ccccc2)CC1)c1ccccc1F	none (no result: Sfp inh, ClpP mod)
CCCCc1c(-c2ccccc2OC)ncn1Cc1cccc(-c2ccccc2)c1	none (no result: Sfp inh, uPA surface inh, TCR act)
COC(=O)c1oc2nc(C)cc(C)c2c1N	ClpP mod 28µM
O=c1[nH]c2cc3c(cc2cc1CN(CCCO)Cc1nnnn1Cc1ccc(F)cc1)OCO3	ClpP mod 32µM
CCOC(=O)c1[nH]c2ccccc2c1NC(=O)NC(C)C	none (no result: ClpP mod)
C[C@H]1C(O)[C@@]23CCC4C5(C=[N+](CCO)C[C@]4(C)CCC5)C2C[C@@H]1C3 (stereo not given in full)	none (no result: uPA surface inh, TCR act, ClpP mod)
CCc1ccccc1NC(=O)C1CCN(S(=O)(=O)c2ccc3[nH]c(=O)ccc3c2)CC1	none (no result: Sfp inh, uPA surface inh, TCR act)
O=C(Cc1ccccc1)NCC(=O)OCC(=O)c1ccc2ccccc2c1	ClpP mod 28µM (no result: Sfp inh, uPA surface inh, TCR act)
Cc1ccc(S(=O)(=O)c2cn(Cc3ccccc3)c3cc(N4CCCC4)c(F)cc3c2=O)cc1C	ClpP mod 13µM (no result: Sfp inh, uPA surface inh, TCR act)
CCNC(=S)N/N=C/c1cccc(/C=N/NC(=S)NCC)c1	Sfp inh 40µM (no result: ClpP mod)
